Results reported in PubChem BioAssay AID624330 (Southern Research Specialized Biocontainment Screening …, 2012).
Screen size: about 340,000 compounds; about 2,100 (0.62%) were called active.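 How the source made its calls: active means first-screen hits whose inhibition reached a set limit at any dose in the follow-up dose series; inconclusive means inhibition above the set first-screen limit but never retested; inactive means the rest.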 Not all results are given here. Measured potencies and affinities stand elsewhere.

Target: Rac GTPase-activating protein 1 (Homo sapiens) (UniProt Q9H0H5)
Sequence (Q9H0H5 whole entry, looked up): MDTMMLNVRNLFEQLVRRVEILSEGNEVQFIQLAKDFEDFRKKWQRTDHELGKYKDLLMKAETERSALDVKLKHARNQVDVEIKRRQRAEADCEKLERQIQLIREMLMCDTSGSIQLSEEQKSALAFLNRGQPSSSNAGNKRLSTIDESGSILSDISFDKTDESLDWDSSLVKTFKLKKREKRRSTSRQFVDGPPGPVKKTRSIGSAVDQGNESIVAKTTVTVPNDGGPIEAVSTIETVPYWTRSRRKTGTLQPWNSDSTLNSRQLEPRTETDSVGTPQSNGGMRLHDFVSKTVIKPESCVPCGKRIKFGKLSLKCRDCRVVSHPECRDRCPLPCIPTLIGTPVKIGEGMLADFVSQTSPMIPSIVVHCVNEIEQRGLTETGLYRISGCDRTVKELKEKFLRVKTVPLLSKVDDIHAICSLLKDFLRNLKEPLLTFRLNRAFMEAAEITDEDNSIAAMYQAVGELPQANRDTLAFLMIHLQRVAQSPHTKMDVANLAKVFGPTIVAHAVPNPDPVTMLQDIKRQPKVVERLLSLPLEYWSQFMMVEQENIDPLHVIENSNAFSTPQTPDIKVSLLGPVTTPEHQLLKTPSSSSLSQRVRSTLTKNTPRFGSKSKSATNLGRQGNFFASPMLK
Test: MgcRacGAP GTPase-activating activity inhibitors, confirmation, biochemical, ADP Hunter fluorescence, primary and confirmatory (AID 624330);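 further: fluorescence reports GDP produced by GAP-driven GTP hydrolysis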
Conditions: MgcRacGAP-stimulated Rac1 GTP hydrolysis, at 30 µM, active compounds read high, GST-tagged Rac1 F28L mutant substrate

inhibition, inactive:
CCCc1nc(NCc2ccccc2)c(C#N)c2c1CCCC2 8.86%
Cc1c(NC(=O)c2ccc(S(=O)(=O)N3CC(C)OC(C)C3)cc2)c(=O)n(-c2ccccc2)n1C (configuration not stated) 4.26%
COc1ccc(C(=O)CCC(=O)Nc2cccc(Cl)c2)cc1 4.1%
COc1ccc(NC(=O)CCC(=O)c2ccc(C(C)C)cc2)cc1 12.2%
CCOc1ccccc1N1CCN(CC(=O)Nc2ccnn2C2CCCC2)CC1 5.05%
CN(C(=O)CSc1nc2scc(-c3ccccc3)c2c(=O)[nH]1)c1ccccc1 6.96%
O=C1c2ccccc2CN2C(=O)c3ccccc3CN12 3.55%
COc1ccccc1/C=C/CN1CCN(Cc2ccc(C)o2)C(CCO)C1 (configuration not stated) 11%
Cc1ccc(CN2CCN(C/C=C/c3ccc(F)cc3)CC2CCO)o1 (configuration not stated) 7.9%
CC(C)CCN1CCN(C/C=C/c2ccco2)CC1CCO (configuration not stated) 14.2%
COc1ccc(/C=C/CN2CCN(CC(C)C)C(CCO)C2)cc1 (configuration not stated) 5.86%
CC(C)(C)c1ccc(OC(=O)c2ccc3snnc3c2)cc1 4.25%
CC(=O)N/C(=C\c1ccccc1)C(=O)OCC(=O)NC(=O)c1ccccc1 5.8%
CC(OC(=O)C1CC(=O)N(Cc2ccco2)C1)C(=O)Nc1cccc(C#N)c1 (configuration not stated) 6.14%
O=C(CN(C(=O)c1csnn1)c1ccc(F)cc1)NCCc1ccccc1 7.07%
COc1ccc(C(O)Cc2nccn2C)cc1 (configuration not stated) 2.89%
Cc1cccc(-n2cnc(C(=O)O)c2)n1 4.99%
CC(=O)Nc1ccc(NC(=O)c2ccnn2C)cc1 3.95%
Cn1nccc1C(=O)Nc1ccc(Cl)cc1 -1.74%
C=CCN(C(=O)c1csnn1)C(C(=O)NC1CCCC1)c1ccc(F)cc1 (configuration not stated) 5.68%
COC(=O)C[C@@H]1C[C@H]2c3cc(N(C)C)ccc3O[C@H]2[C@H](CO)O1 18.6%
COc1ccccc1CNC(=O)C[C@@H]1C[C@H]2c3cc(NC(=O)c4ccc5c(c4)OCO5)ccc3O[C@H]2[C@@H](CO)O1 13.4%
O=C1CN(S(=O)(=O)c2cccc(Cl)c2Cl)c2ccccc2N1 4.66%
COc1cc([N+](=O)[O-])ccc1NC(=O)CCN1C(=O)C2C3CCC(C3)C2C1=O (configuration not stated) 6.61%
O=C(CNCc1cccs1)Nc1ccc(S(=O)(=O)N2CCCCC2)cc1 14.5%
COc1ccc(NC(=O)Cc2cccs2)c(OC)c1 8.99%
S=C(NCc1ccco1)Nc1ccc(Oc2ccccc2)cc1 1.09%
O=C(CNC(=O)c1ccco1)Nc1ccc(N2CCCCCC2)cc1 30.4%
CC(=O)c1ccc(NC(=O)CNCc2cccs2)cc1 28.6%
O=C(NCc1ccco1)c1ccc(Oc2ccccc2)cc1 1.55%
COc1ccc(C)cc1NC(=O)CNCc1cccs1 0.81%
O=C(Cc1ccccc1)Nc1ccc(N2CCCCC2)cc1 1.26%
CCCOC(=O)C(C)n1cnc2scc(-c3ccc(C)cc3)c2c1=O (configuration not stated) 8.26%
N#CC(=C(O)CN1CCN(c2ccccc2F)CC1)c1nc(-c2ccccc2)cs1 6.97%
CCOC(=O)CSc1nc2ccc(N3CCOCC3)cc2c(=O)n1Cc1ccccc1 1.81%
O=C1NCC(NC(=O)C(F)(F)F)c2cc3c(cc21)OCO3 (configuration not stated) -0.85%
CCN1C(=O)[C@H]2[C@H]3CN=C(SCc4ccccc4)N3[C@@](C)(C(=O)OC)[C@H]2C1=O 13.1%
Cc1ccc(C(=O)c2c(NC(=O)CSc3nnc(N)s3)sc3c2CCCC3)cc1 -2.45%
CCOC(=O)N1CCN(CC(=O)Nc2ccc(Oc3ccccc3)cc2)CC1 5.48%
CCN(CC)C(=O)C(=O)Nc1ccc(Oc2ccccc2)cc1 2.61%
Cc1ccc(-c2nc3cnccn3c2Nc2ccc3c(c2)OCCO3)o1 12.5%
CN(C)c1ccc(-n2cccc2/C=N/n2cnnc2)cc1 9.83%
CCOc1ccc(-n2cccc2C=O)cc1 4.88%
COc1ccc(-n2cccc2C=O)cc1 4.9%
O=C(O)c1cccc(-n2cccc2/C=C\[N+](=O)[O-])c1 26.7%
CC(=O)NC(Cc1ccccc1C)C(=O)NC1CCN(c2nnnn2-c2ccccc2)CC1 (configuration not stated) 3.78%
C#CCO[C@@H]1C[C@H](n2ccc(NC(=O)c3ccccc3)nc2=O)O[C@@H]1CO 7.23%
CSc1ncccc1C(=O)N1CCCC(N2CCN(c3ccccc3C)CC2)C1 (configuration not stated) 10.5%
O=C(NC(c1ccccc1)c1ccccc1)C1CCCN(S(=O)(=O)c2cnc[nH]2)C1 (configuration not stated) 1.47%
C=CCc1ccc(OCCOCCNCCOC)c(OC)c1 8.29%
C=CCc1ccc(OCCOCCN(C)C)c(OC)c1 11.5%
COc1cccc(NC(=O)COc2ccc(C(=S)N3CCN(C)CC3)cc2OC)c1 7.49%
Cc1ccc(NC(=O)CSc2nn(-c3ccccc3)c(=S)s2)cc1S(=O)(=O)N(C)C 2.35%
O=C(c1ccccc1F)N1CCN(C(=O)C2CC2)CC1 3.19%
CC1(C)O[C@@H]2[C@H](O1)[C@@H](COS(=O)(=O)O)O[C@H]2n1ccc(=O)[nH]c1=O 2.43%
CC1(C)O[C@@H]2[C@H](O1)[C@@H](COS(=O)(=O)O)O[C@H]2n1cnc2c(=O)[nH]cnc21 7.41%
CC1CN(S(=O)(=O)N(C)C)CCN1S(=O)(=O)N(C)C (configuration not stated) 5.65%
CCOC(=O)c1c(N)sc(-c2ccccc2)c1C 27.2%
COC(=O)c1c(N)sc(Cc2ccccc2)c1C 7.62%
CC(C)c1ccc(N2C(=O)CC(Sc3ncccn3)C2=O)cc1 (configuration not stated) 1.68%
CC1=C(C)CS(=O)N(S(=O)(=O)c2ccccc2)C1 (configuration not stated) 30.6%
O=S(=O)(c1ccccc1)N1CCN(S(=O)(=O)c2ccccc2)C1 3.12%
